Publication PMC5540273 (PLoS ONE, 2017)

Tested on: SRC
Conditions: concentration: 1 μM, replicates: in singlicate; n = 1
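Also: KINOMEscan kinase panel screen.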

| SMILES | %Inh |
| --- | --- |
| COc1cccc(C(=O)Nc2cccc(Oc3ccc4nc(NC(=O)C5CC5)cn4n3)c2)c1 | 94.1% |
| Cc1cccc(NC(=O)Nc2ccc(Oc3ncnc4ccn(C)c34)cc2)c1 | 0% |
| Cc1ccc(S(=O)(=O)Nc2ccc(Nc3nccc(Nc4cccc5[nH]ncc45)n3)cc2)cc1 [GSK581271] | 64% |
| O=C(Nc1ccccc1F)NC1CCN(c2ccnc(Nc3ccc(F)cc3)n2)CC1 [GSK1379800] | 0% |
| Nc1n[nH]c2cnc(-c3ccccc3)cc12 [SB-642124] | 0% |
| c1ccc(-c2n[nH]cc2Nc2ccnc3ccccc23)nc1 [GW694077] | 0% |

Tested on: SRMS
Conditions: concentration: 1 μM, replicates: in singlicate; n = 1

| SMILES | %Inh |
| --- | --- |
| CN(c1ccc(NC(=O)Nc2cc(C(F)(F)F)ccc2F)cc1)c1ccnc(Nc2ccc(S(N)(=O)=O)cc2)n1 [GW809893] | 0% |
| Nc1ncnc2c1nc(-c1ccccc1)n2-c1ccccc1 [SKF-97293] | 24% |
| CN1CCN(CCCNc2nccc(-c3c(-c4ccc(F)cc4)nn4cc(C(F)(F)F)ccc34)n2)CC1 [GW621581] | 0% |
| O=C(Nc1cccc(-c2nn3ccccc3c2-c2ccnc(Nc3cccc(C(F)(F)F)c3)n2)c1)c1c(F)cccc1F [GSK292658] | 22% |
| COc1cc(Nc2nccc(N3CCC(NC(=O)Nc4cccc(C(C)=O)c4)C3)n2)cc(OC)c1OC (stereo not shown) [GSK1379753] | 0% |
| Cl.Cl.NCC(C(=O)Nc1cc(Br)c(-c2ccnc3[nH]ccc23)s1)c1ccccc1 (stereo not shown) [GSK1269851] | 0% |
| COc1ccc(Nc2nccc(NCCNC(=O)c3cc4ccccc4s3)n2)cc1 [GSK1379896] | 0% |
